Among the data in PubChem BioAssay (NCI) are growth values, retold here.

Where “and” joins values, the source holds several entries; their conditions need not be identical. Identical values can stand only once. About 83,000 compounds went through this panel and 20% of them were active in at least one assay; those are over-represented in the sample as a whole.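 Treatment: one concentration, 48 hours, 96-well format. Scoring: percent growth, with anything below 10 considered active.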 Calls of active or inactive are those of the source.

Test systems include MOLT-4 leukemia; SR leukemia; RPMI-8226 leukemia; OVCAR-8 ovarian; OVCAR-5 ovarian; SK-OV-3 ovarian; OVCAR-3 ovarian; NCI/ADR-RES ovarian; T-47D breast; BT-549 breast; MDA-MB-435 melanoma; SW-620 colon; MCF7 breast; HCT-116 colon; KM12 colon; IGROV1 ovarian; HS 578T breast; HCC-2998 colon; OVCAR-4 ovarian.
What all share (assay): NCI-60 one-dose screen, 48 h (100 = growth as untreated, 0 = no growth, -100 = all killed)
What all share (settings): 10 µM unless noted

In the case of `COC(=O)C1=CO[C@@H](C)[C@@H]2CN3CCc4c([nH]c5cc(OC)ccc45)[C@@H]3C[C@H]12`, the growth with MOLT-4 leukemia was 94.8% (inactive); in the assay with SR leukemia, 92.7% (inactive); in the assay on RPMI-8226 leukemia, 94.3% (inactive); in the assay on OVCAR-8 ovarian, 95.9% (inactive); in the assay on OVCAR-5 ovarian, 95.6% (inactive); in the assay on SK-OV-3 ovarian, 100% (inactive). Also, the growth in the assay with OVCAR-3 ovarian is 100% (inactive); in the assay on NCI/ADR-RES ovarian, 93.8% (inactive); in the assay on T-47D breast, 93.2% (inactive); in the assay on BT-549 breast, 105% (inactive); with MDA-MB-435 melanoma, 107% (inactive); in the assay on SW-620 colon, 99.9% (inactive). Besides, the growth was 91.1% (inactive) with MCF7 breast, 103% (inactive) in the assay on HCT-116 colon and 109% (inactive) in the assay with KM12 colon.
On to `O=C/C=C/c1ccco1`, for which the growth in the assay with MOLT-4 leukemia is 98.9% (inactive); with SR leukemia, 99.4% (inactive); in the assay on RPMI-8226 leukemia, 102% (inactive); with OVCAR-8 ovarian it was 100% (inactive); in the assay on OVCAR-5 ovarian, 101% (inactive); in the assay with SK-OV-3 ovarian, 96.1% (inactive). In addition, the growth with IGROV1 ovarian is 106% (inactive); in the assay with HS 578T breast, 107% (inactive); in the assay with NCI/ADR-RES ovarian, 109% (inactive); with T-47D breast, 107% (inactive); in the assay on BT-549 breast, 104% (inactive); in the assay with MDA-MB-435 melanoma, 106% (inactive). Also, the growth was 104% (inactive) in the assay on SW-620 colon; 96% (inactive) in the assay on MCF7 breast; 90% (inactive) in the assay on HCT-116 colon; 106% (inactive) with HCC-2998 colon; 97.6% (inactive) in the assay on KM12 colon.
For the compound `CCC(Br)(CC)C(=O)NC(N)=O`, the growth in the assay on MOLT-4 leukemia was 99.2% (inactive); in the assay with SR leukemia, 105% (inactive); with RPMI-8226 leukemia it was 109% (inactive); with OVCAR-8 ovarian it was 113% (inactive); in the assay on OVCAR-5 ovarian it was 101% (inactive); in the assay with SK-OV-3 ovarian, 114% (inactive). Further, the growth with IGROV1 ovarian is 110% (inactive); with OVCAR-3 ovarian it was 111% (inactive); in the assay with HS 578T breast, 106% (inactive); in the assay with NCI/ADR-RES ovarian it was 116% (inactive); with T-47D breast, 101% (inactive); in the assay with BT-549 breast, 108% (inactive). In addition, the growth in the assay with MDA-MB-435 melanoma is 102% (inactive); in the assay with SW-620 colon it was 110% (inactive); in the assay on MCF7 breast, 94.6% (inactive); with HCT-116 colon it was 93% (inactive); with HCC-2998 colon it was 105% (inactive); with KM12 colon, 104% (inactive).
Take `O=[N+]([O-])c1cc(Br)c(O)c(Br)c1`: the growth in the assay with MOLT-4 leukemia was 107% (inactive); in the assay on SR leukemia it was 102% (inactive); with RPMI-8226 leukemia, 98.9% (inactive); in the assay with OVCAR-8 ovarian it was 99.1% (inactive); with OVCAR-5 ovarian it was 115% (inactive); in the assay with SK-OV-3 ovarian it was 103% (inactive). In addition, the growth was 111% (inactive) in the assay on IGROV1 ovarian; 109% (inactive) with HS 578T breast; 104% (inactive) in the assay on NCI/ADR-RES ovarian; 115% (inactive) in the assay on T-47D breast; 121% (inactive) with BT-549 breast; 111% (inactive) in the assay on MDA-MB-435 melanoma. The growth in the assay on SW-620 colon is 108% (inactive); in the assay on MCF7 breast it was 94.3% (inactive); with HCT-116 colon it was 97.3% (inactive); in the assay on HCC-2998 colon it was 96.1% (inactive).
Consider `c1ccc2c(c1)sc1ccccc12`, for which the growth was 104% (inactive) with MOLT-4 leukemia; 105% (inactive) in the assay on SR leukemia; 103% (inactive) in the assay with RPMI-8226 leukemia; 101% (inactive) with OVCAR-8 ovarian; 95.7% (inactive) in the assay on OVCAR-5 ovarian; 104% (inactive) in the assay with SK-OV-3 ovarian. The growth in the assay on IGROV1 ovarian is 98.2% (inactive); in the assay on NCI/ADR-RES ovarian it was 99.4% (inactive); with T-47D breast, 112% (inactive); in the assay with BT-549 breast, 96.7% (inactive); in the assay on MDA-MB-435 melanoma it was 92.8% (inactive); in the assay with SW-620 colon it was 106% (inactive). The growth with MCF7 breast is 102% (inactive); in the assay with HCT-116 colon it was 96.6% (inactive); in the assay on HCC-2998 colon, 97.3% (inactive); in the assay on KM12 colon it was 103% (inactive).
In the case of `CCOC(=O)P(=O)(OCC)OCC`, the growth is 100% (inactive) with MOLT-4 leukemia; 92.5% (inactive) in the assay on SR leukemia; 112% (inactive) in the assay on RPMI-8226 leukemia; 101% (inactive) in the assay on OVCAR-8 ovarian; 112% (inactive) in the assay with OVCAR-5 ovarian; 98.3% (inactive) with SK-OV-3 ovarian. The growth with IGROV1 ovarian is 89.5% (inactive); with OVCAR-3 ovarian it was 113% (inactive); in the assay on HS 578T breast it was 109% (inactive); with NCI/ADR-RES ovarian, 109% (inactive); in the assay on T-47D breast, 108% (inactive); in the assay on MDA-MB-435 melanoma it was 120% (inactive). Further, the growth was 106% (inactive) in the assay with SW-620 colon, 106% (inactive) in the assay with MCF7 breast, 111% (inactive) in the assay with HCT-116 colon and 106% (inactive) with HCC-2998 colon.
`CCOC(=O)C1C(c2ccco2)C2(C#N)C(=N)OC1(C)C2(C#N)C#N` (stereo not drawn): the growth in the assay with MCF7 breast is 45.1% [100 µM] (inactive) and 0.896% [100 µM] (active).
As for `Nc1c(Cl)c(Cl)nc(C(=O)O)c1Cl`, the growth in the assay with MOLT-4 leukemia is 70.2% (inactive); in the assay with RPMI-8226 leukemia, 123% (inactive); in the assay with OVCAR-8 ovarian, 94.2% (inactive); in the assay on OVCAR-5 ovarian it was 111% (inactive); with OVCAR-4 ovarian, 95.4% (inactive); with SK-OV-3 ovarian it was 99.9% (inactive). Also, the growth with IGROV1 ovarian was 29.9% (inactive); in the assay with OVCAR-3 ovarian, 107% (inactive); in the assay with HS 578T breast, 104% (inactive); with NCI/ADR-RES ovarian it was 101% (inactive); with T-47D breast, 101% (inactive); in the assay on MDA-MB-435 melanoma, 106% (inactive). The growth in the assay on SW-620 colon was 99.1% (inactive); in the assay on MCF7 breast, 95.2% (inactive); in the assay on HCT-116 colon, 97.3% (inactive); in the assay on HCC-2998 colon, 95.7% (inactive); in the assay with KM12 colon it was 101% (inactive).
On to `COc1cc(C=C2C(=O)NC(=O)NC2=O)ccc1O`, for which the growth with OVCAR-8 ovarian was 93.7% (inactive); in the assay on OVCAR-5 ovarian, 92% (inactive); in the assay with OVCAR-4 ovarian, 101% (inactive); in the assay on SK-OV-3 ovarian, 107% (inactive); in the assay with IGROV1 ovarian, 105% (inactive); in the assay with OVCAR-3 ovarian, 110% (inactive). Besides, the growth was 123% (inactive) with HS 578T breast; 97.5% (inactive) with NCI/ADR-RES ovarian; 101% (inactive) in the assay on T-47D breast; 111% (inactive) with BT-549 breast; 101% (inactive) with MDA-MB-435 melanoma; 108% (inactive) in the assay with SW-620 colon. For the same compound, the growth with MCF7 breast was 106% (inactive); with HCT-116 colon it was 102% (inactive); in the assay with HCC-2998 colon it was 96% (inactive); with KM12 colon, 104% (inactive).
As for `ClC1OC(Cl)(Cl)C(Cl)(Cl)OC1(Cl)Cl` (stereo not drawn), the growth in the assay on MOLT-4 leukemia was 97.1% (inactive); in the assay on SR leukemia it was 95% (inactive); with OVCAR-8 ovarian, 101% (inactive); with OVCAR-5 ovarian, 93.4% (inactive); in the assay with SK-OV-3 ovarian, 111% (inactive); with IGROV1 ovarian it was 104% (inactive). In addition, the growth in the assay with OVCAR-3 ovarian is 110% (inactive); in the assay with HS 578T breast it was 135% (inactive); in the assay with NCI/ADR-RES ovarian, 102% (inactive); with T-47D breast it was 91.4% (inactive); with BT-549 breast, 84.4% (inactive); in the assay with MDA-MB-435 melanoma, 101% (inactive). The growth is 115% (inactive) in the assay with SW-620 colon, 76.9% (inactive) with MCF7 breast, 89.4% (inactive) with HCT-116 colon and 112% (inactive) with HCC-2998 colon.
